# About 79,000 compounds went through this panel and 15% of them were active in at least one assay; those are over-represented in the sample as a whole. A number with no mark means an inactive call. Calls of active or inactive are those of the source. No stated cut-off is given here; in the data, active means growth inhibition above about 70%; inactive means the rest.
# Experiment: NCI Yeast Anticancer Drug Screen. Data for the sgs1 strain (AID 173);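 further: 0% = growth of vehicle-only control cultures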
# Details: S. cerevisiae sgs1 mutant, active compounds read high
# Description: Growth inhibition of yeast strains with defined genetic alterations is measured as a screen for potential anti-cancer activity. Selected strains with alterations in DNA damage repair or cell cycle control were exposed to compounds and growth inhibition was measured relative to vehicle treated controls. The strain used in this assay is sgs1
SMILES,growth inhibition (at 1.2 µM),growth inhibition (at 3.7 µM),growth inhibition (at 11.0 µM),growth inhibition (at 33.0 µM),growth inhibition (at 100.0 µM)
CC(=O)OCC1OC(O[C@H]2C=C[C@@H](C(=O)OCc3ccccc3)n3c(=O)n(-c4ccccc4)c(=O)n32)C(OC(C)=O)C(OC(C)=O)C1OC(C)=O (stereo not given in full),-9%,-15%,-8%,50%,77% (active)
Nc1ccc(S(=O)(=O)Nc2ccc(Nc3c4ccccc4nc4ccccc34)cc2)cc1,8%,17%,24%,43%,79% (active)
CCCCCCCCCCCCCCCCNC(=O)/C(=C\c1ccc(Cl)c(Cl)c1)NC(=O)c1ccccc1,2%,5%,5%,14%,49%
CC(C)(C)[OH+][O-].[O-]c1ccc(Cl)cc1C=Nc1ccc(Cl)cc1[O-].[O]=[V],12%,16%,23%,33%,53%
CN(C)Cc1cccc(CN(C)C)[c]1[Sn]([Br])([c]1ccccc1)[c]1ccccc1,8%,44%,66%,81% (active),97% (active)
Cc1ccc(Nc2n[nH]c(=S)s2)cc1,-34%,-36%,-25%,41%,88% (active)
S=c1cn[nH]c2ccc(Br)cc12,-2%,-6%,-5%,61%,85% (active)
O=C1NC(c2c(Cl)cccc2Cl)Nc2ccccc21 (stereo not given),-27%,-33%,-25%,41%,88% (active)

# From PubChem BioAssay (NCI)
